Data published in PubChem BioAssay AID1159580 (chemical genetic matrix, 2015).
Hit rate of the full screen: of about 5,500 compounds, about 2,000 (36%) were called active. Inconclusive results (about 18%) are left out. Cut-off read from the data, not from the text of the source: active = normalized growth mostly below about 0.91 (no sharp cut-off); inconclusive = no clear call, values can overlap the other calls; inactive = mostly above about 0.92. Some of the results follow.

Test: chemical genetic growth profiling, strain panel (AID 1159580);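 note: tested at 20 µM; growth read once vehicle control cultures reached saturation at 30 °C; 1 = growth at the plate median or of vehicle wells; lower values mean less growth of the strain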
Details: growth OD
[1] = S. cerevisiae deletion strains, locus YDL101C, strain DUN1, stronger effect = lower value
[2] = S. cerevisiae deletion strains, locus YHR030C, strain SLT2, stronger effect = lower value

Measured: normalized growth

CC(=O)c1ccc(Sc2ccccc2)c([N+](=O)[O-])c1
active: S. cerevisiae deletion strains, locus YAR019C, strain CDC15, stronger effect = lower value 0.877 | S. cerevisiae deletion strains, locus YBL105C, strain PKC1, stronger effect = lower value 0.878 | S. cerevisiae deletion strains, locus YBR135W, strain CKS1, stronger effect = lower value 0.864 | S. cerevisiae deletion strains, locus YBR136W, strain MEC1, stronger effect = lower value 0.874 | S. cerevisiae deletion strains, locus YBR160W, strain CDC28, stronger effect = lower value 0.876 | S. cerevisiae deletion strains, locus YDL017W, strain CDC7, stronger effect = lower value 0.879 | S. cerevisiae deletion strains, locus YDL028C, strain MPS1, stronger effect = lower value 0.885 | [1] 0.873 | S. cerevisiae deletion strains, locus YDL108W, strain KIN28, stronger effect = lower value 0.876 | S. cerevisiae deletion strains, locus YDL132W, strain cdc53, stronger effect = lower value 0.87 | S. cerevisiae deletion strains, locus YDR052C, strain DBF4, stronger effect = lower value 0.898 | S. cerevisiae deletion strains, locus YDR054C, strain cdc34, stronger effect = lower value 0.845 | S. cerevisiae deletion strains, locus YDR226W, strain ADK1, stronger effect = lower value 0.857 | S. cerevisiae deletion strains, locus YFL009W, strain cdc4, stronger effect = lower value 0.868 | S. cerevisiae deletion strains, locus YFL029C, strain CAK1, stronger effect = lower value 0.87 | S. cerevisiae deletion strains, locus YFR003C, strain YPI1, stronger effect = lower value 0.874 | S. cerevisiae deletion strains, locus YFR028C, strain CDC14, stronger effect = lower value 0.865 | S. cerevisiae deletion strains, locus YGR092W, strain DBF2, stronger effect = lower value 0.387 | [2] 0.75 | S. cerevisiae deletion strains, locus YIL147C, strain SLN1, stronger effect = lower value 0.875 | S. cerevisiae deletion strains, locus YJL128C, strain PBS2, stronger effect = lower value 0.778 | S. cerevisiae deletion strains, locus YJR016C, strain ILV3, stronger effect = lower value 0.882 | S. cerevisiae deletion strains, locus YKL048C, strain ELM1, stronger effect = lower value 0.753 | S. cerevisiae deletion strains, locus YKL193C, strain SDS22, stronger effect = lower value 0.869 | S. cerevisiae deletion strains, locus YLR113W, strain HOG1, stronger effect = lower value 0.698 | S. cerevisiae deletion strains, locus YMR001C, strain CDC5, stronger effect = lower value 0.858 | S. cerevisiae deletion strains, locus YMR277W, strain FCP1, stronger effect = lower value 0.859 | S. cerevisiae deletion strains, locus YNL006W, strain LST8, stronger effect = lower value 0.855 | S. cerevisiae deletion strains, locus YNL161W, strain CBK1, stronger effect = lower value 0.869 | S. cerevisiae deletion strains, locus YNL207W, strain RIO2, stronger effect = lower value 0.861 | S. cerevisiae deletion strains, locus YNL222W, strain SSU72, stronger effect = lower value 0.876 | S. cerevisiae deletion strains, locus YOL078W, strain AVO1, stronger effect = lower value 0.861 | S. cerevisiae deletion strains, locus YOR329C, strain SCD5, stronger effect = lower value 0.881 | S. cerevisiae deletion strains, locus YPL209C, strain IPL1, stronger effect = lower value 0.872 | S. cerevisiae deletion strains, locus YPL256C, strain CLN2, stronger effect = lower value 0.782 | S. cerevisiae deletion strains, locus YPR025C, strain CCL1, stronger effect = lower value 0.884 | S. cerevisiae deletion strains, locus YPR106W, strain ISR1, stronger effect = lower value 0.866 | S. cerevisiae deletion strains, locus YPR111W, strain DBF20, stronger effect = lower value 0.838 | S. cerevisiae deletion strains, strain NNK1, stronger effect = lower value 0.853 | S. cerevisiae deletion strains, strain TSCII, stronger effect = lower value 0.86
inactive: S. cerevisiae deletion strains, locus YDL214C, strain PRR2, stronger effect = lower value 0.792 | S. cerevisiae deletion strains, locus YDR477W, strain SNF1, stronger effect = lower value 0.788 | S. cerevisiae deletion strains, locus YER123W, strain YCK3, stronger effect = lower value 0.799 | S. cerevisiae deletion strains, locus YER133W, strain GLC7, stronger effect = lower value 0.874 | S. cerevisiae deletion strains, locus YFR019W, strain FAB1, stronger effect = lower value 0.88 | S. cerevisiae deletion strains, locus YGR040W, strain KSS1, stronger effect = lower value 0.78 | S. cerevisiae deletion strains, locus YGR052W, strain FMP48, stronger effect = lower value 0.784 | S. cerevisiae deletion strains, locus YHR079C, strain IRE1, stronger effect = lower value 0.813 | S. cerevisiae deletion strains, locus YHR082C, strain KSP1, stronger effect = lower value 0.859 | S. cerevisiae deletion strains, locus YHR205W, strain SCH9, stronger effect = lower value 0.773 | S. cerevisiae deletion strains, locus YJL095W, strain BCK1, stronger effect = lower value 0.756 | S. cerevisiae deletion strains, locus YJL157C, strain FAR1, stronger effect = lower value 0.818 | S. cerevisiae deletion strains, locus YJR066W, strain TOR1 (second series), stronger effect = lower value 0.823 | S. cerevisiae deletion strains, locus YJR066W, strain TOR1, stronger effect = lower value 0.811 | S. cerevisiae deletion strains, locus YKL067W, strain YNK1, stronger effect = lower value 0.788 | S. cerevisiae deletion strains, locus YKL101W, strain HSL1, stronger effect = lower value 0.753 | S. cerevisiae deletion strains, locus YKL203C, strain TOR2, stronger effect = lower value 0.814 | S. cerevisiae deletion strains, locus YLR133W, strain CKI1, stronger effect = lower value 0.79 | S. cerevisiae deletion strains, locus YLR403W, strain SFP1, stronger effect = lower value 0.756 | S. cerevisiae deletion strains, locus YML070W, strain DAK1, stronger effect = lower value 0.809 | S. cerevisiae deletion strains, locus YMR205C, strain PFK2 (second series), stronger effect = lower value 0.772 | S. cerevisiae deletion strains, locus YNL020C, strain ARK1, stronger effect = lower value 0.803 | S. cerevisiae deletion strains, locus YNL183C, strain NPR1, stronger effect = lower value 0.798 | S. cerevisiae deletion strains, locus YNL307C, strain MCK1 (second series), stronger effect = lower value 0.772 | S. cerevisiae deletion strains, locus YOL136C, strain PFK27, stronger effect = lower value 0.772 | S. cerevisiae deletion strains, locus YOR061W, strain CKA2, stronger effect = lower value 0.815 | S. cerevisiae deletion strains, locus YOR119C, strain RIO1, stronger effect = lower value 0.835 | S. cerevisiae deletion strains, locus YOR231W, strain MKK1, stronger effect = lower value 0.788 | S. cerevisiae deletion strains, locus YPL031C, strain PHO85, stronger effect = lower value 0.785 | S. cerevisiae deletion strains, locus YPL153C, strain RAD53, stronger effect = lower value 0.79 | S. cerevisiae deletion strains, locus YPL204W, strain HRR25, stronger effect = lower value 0.773

CC(=O)c1ccc(Sc2ccccn2)c([N+](=O)[O-])c1
inactive: S. cerevisiae deletion strains, locus YAL013W, strain DEP1, stronger effect = lower value 0.996 | S. cerevisiae deletion strains, locus YBR229C, strain ROT2, stronger effect = lower value 1 | S. cerevisiae deletion strains, locus YCL061C, strain MRC1, stronger effect = lower value 1.02 | [1] 1.01 | S. cerevisiae deletion strains, locus YDR150W, strain NUM1, stronger effect = lower value 0.985 | S. cerevisiae deletion strains, locus YEL061C, strain CIN8, stronger effect = lower value 0.974 | S. cerevisiae deletion strains, locus YGR078C, strain PAC10, stronger effect = lower value 0.986 | [2] 0.71 | S. cerevisiae deletion strains, locus YHR087W, strain rtc3, stronger effect = lower value 1.01 | S. cerevisiae deletion strains, locus YJL187C, strain SWE1, stronger effect = lower value 0.98 | S. cerevisiae deletion strains, locus YJR043C, strain POL32, stronger effect = lower value 1.01 | S. cerevisiae deletion strains, locus YJR075W, strain HOC1, stronger effect = lower value 0.973 | S. cerevisiae deletion strains, locus YKL190W, strain CNB1, stronger effect = lower value 0.997 | S. cerevisiae deletion strains, locus YLR039C, strain RIC1, stronger effect = lower value 0.849 | S. cerevisiae deletion strains, locus YLR058C, strain SHM2 (second series), stronger effect = lower value 0.991 | S. cerevisiae deletion strains, locus YLR085C, strain ARP6, stronger effect = lower value 0.835 | S. cerevisiae deletion strains, locus YLR262C, strain YPT6, stronger effect = lower value 0.822 | S. cerevisiae deletion strains, locus YML094W, strain GIM5, stronger effect = lower value 0.983 | S. cerevisiae deletion strains, locus YMR219W, strain ESC1, stronger effect = lower value 0.983 | S. cerevisiae deletion strains, locus YMR263W, strain SAP30, stronger effect = lower value 0.993 | S. cerevisiae deletion strains, locus YMR307W, strain GAS1, stronger effect = lower value 1.04 | S. cerevisiae deletion strains, locus YNL128W, strain TEP1, stronger effect = lower value 0.967 | S. cerevisiae deletion strains, locus YNL153C, strain GIM3, stronger effect = lower value 0.98 | S. cerevisiae deletion strains, locus YNL298W, strain CLA4 (second series), stronger effect = lower value 0.934 | S. cerevisiae deletion strains, locus YNL322C, strain KRE1, stronger effect = lower value 0.966 | S. cerevisiae deletion strains, locus YNR030W, strain Alg12, stronger effect = lower value 0.99 | S. cerevisiae deletion strains, locus YOL006C, strain TOP1, stronger effect = lower value 0.747 | S. cerevisiae deletion strains, locus YPL055C, strain LGE1, stronger effect = lower value 0.976 | S. cerevisiae deletion strains, locus YPL241C, strain CIN2, stronger effect = lower value 1.01 | S. cerevisiae deletion strains, locus YPR135W, strain CTF4, stronger effect = lower value 0.927 | S. cerevisiae strains, strain wild type, stronger effect = lower value 0.984
